Data taken from PubChem BioAssay (NCATS).
Records with an inconclusive call do not appear. A call without a number means that no potency is given here. Active and inactive are the calls of the source. Unless noted, calls come from the whole dose curve; as a rule, active = well fitted activation curve with a large enough effect in the main read-out, with a control signal flat (not every such curve was filed as active); inconclusive = small, poorly fitted or top-dose-only effect, or effect the other way, or a change in a side signal; inactive = flat fitted curve, though single readings scatter.

Assays:
[1] = target: 3',5'-cyclic-AMP phosphodiesterase 4B (Homo sapiens) (UniProt Q07343); test: qHTS Assay for Inhibitors of PDE-IV (AID 607); settings: HEK293 ACTOne CNG channel cells, membrane potential fluorescence; series mostly up to 22.9 µM
Method in brief: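 The readout is membrane depolarisation from a cAMP-sensing CNG channel, detected with a potential dye at ex 535/em 590. Cells were HEK293-derived (endogenous PDE-IV) at 1000 cells/well, titrated up to 22.9 uM final.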

[2] = Cellular Toxicity (caspase-3) HepG2 (AID 654; active = well fitted curve in the direction sought with a large enough effect; an effect the other way counts as inactive or inconclusive; note: potency is the fitted concentration of half-maximal effect;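 for caspase-3 activation: cells exposed to compound for 16 hours before reading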); settings: HepG2 caspase-3 activation, luminescence; series mostly up to 92.2 µM
Method in brief: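 HepG2 cells (1500/well) were treated 16 h at 37 °C in complete medium, then caspase 3/7 activity was read by Caspase-Glo luminescence. Data were normalized to DMSO and 100 uM tamoxifen; AC50 came from Hill-equation fits of qHTS concentration-response.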

[3] = Cellular Toxicity (caspase-3) Jurkat (AID 655; active = well fitted curve in the direction sought with a large enough effect; an effect the other way counts as inactive or inconclusive;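 note: cells exposed to compound for 16 h at 37 °C before reading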; note: potency is the fitted concentration of half-maximal effect); settings: Jurkat caspase-3 activation, luminescence; series mostly up to 92.2 µM
Method in brief: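 Jurkat cells (5000/well) in complete medium exposed 16 h at 37 C; caspase-3/7 activity read by Caspase-Glo luminescence after 20 min at room temperature. Normalized to DMSO and 100 uM tamoxifen; AC50 from Hill fits.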

[4] = Cellular Toxicity (caspase-3) HUV-EC-C (AID 656; active = well fitted curve in the direction sought with a large enough effect; an effect the other way counts as inactive or inconclusive); settings: HUV-EC-C cells, caspase-3 activation (apoptosis), vehicle = 0, 100 µM tamoxifen = 100%; series mostly up to 92.2 µM
Method in brief: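 HUV-EC-C cells (1000/well) in complete medium, compound-treated 16 h at 37 °C; caspase-3/7 activity read by Caspase-Glo 3/7 luminescence. Normalized to DMSO (basal) and 100 uM tamoxifen (100%); AC50 from Hill-equation concentration-response fits.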

[5] = Cellular Toxicity (caspase-3) SHSY5Y (AID 657; active = well fitted curve in the direction sought with a large enough effect; an effect the other way counts as inactive or inconclusive); settings: SH-SY5Y caspase-3 activation, DMSO zero, 10 µM staurosporine = 100%; series mostly up to 91.7 µM
Method in brief: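 SH-SY5Y human neuroblastoma cells, 1500/well, exposed to compound for 16 hours at 37 °C in complete medium. Caspase-3/7 activity read by Caspase-Glo luminescence after 1 hr at room temperature, normalized to DMSO and 10 uM staurosporine; AC50 from Hill fit.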

[6] = Cellular Toxicity (caspase-3) BJ (AID 658; active = well fitted curve in the direction sought with a large enough effect; an effect the other way counts as inactive or inconclusive); settings: BJ fibroblasts, luminescence, normalized: DMSO 0%, staurosporine 100%; series mostly up to 91.7 µM
Method in brief: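 Readout: Caspase-Glo 3/7 luminescence increase in BJ cells after 16 hr treatment at 37 °C. Staurosporine and tamoxifen served as positive controls; AC50 values came from Hill modelling of data normalized to DMSO and 10 uM staurosporine.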

[7] = Cellular Toxicity (caspase-3) MRC-5 (AID 659; active = well fitted curve in the direction sought with a large enough effect; an effect the other way counts as inactive or inconclusive; note: potency is the fitted concentration of half-maximal effect); settings: MRC-5 cells, luminescence; Potency: caspase-3 activation; series mostly up to 91.7 µM
Method in brief: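 Concentration-dependent caspase 3/7 activation is measured in human normal lung fibroblasts (MRC-5) following 16-hour treatment. AC50 values come from standard Hill-equation modeling of luminescence normalized to DMSO and 10 uM staurosporine.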

[8] = Cellular Toxicity (caspase-3) Mesangial (AID 660; active = well fitted curve in the direction sought with a large enough effect; an effect the other way counts as inactive or inconclusive;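 note: cells exposed to compound for 16 h before the caspase read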); settings: mesangial cells, normalized: DMSO 0%, 100 µM tamoxifen 100%; series mostly up to 91.7 µM
Method in brief: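 Human renal glomerular mesangial cells, 1000/well, 5 h at 37 C before 16 h compound treatment. Caspase-Glo 3/7 luminescence after 20 min; normalized to DMSO and 100 uM tamoxifen, AC50 from Hill fit.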

[9] = Cellular Toxicity (caspase-3) SK-N-SH (AID 661; active = well fitted curve in the direction sought with a large enough effect; an effect the other way counts as inactive or inconclusive); settings: SK-N-SH caspase-3 activation, qHTS, DMSO as zero, staurosporine as full; series mostly up to 91.7 µM
Method in brief: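 Human SK-N-SH neuroblastoma cells, 1500/well, were exposed to compounds for 16 hours at 37 °C. Caspase-Glo 3/7 luminescence was normalized to DMSO (basal) and 10 uM staurosporine (100%), and AC50 came from a Hill fit.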

Chain of 3',5'-cyclic-AMP phosphodiesterase 4B (Homo sapiens) (Q07343 whole entry, looked up): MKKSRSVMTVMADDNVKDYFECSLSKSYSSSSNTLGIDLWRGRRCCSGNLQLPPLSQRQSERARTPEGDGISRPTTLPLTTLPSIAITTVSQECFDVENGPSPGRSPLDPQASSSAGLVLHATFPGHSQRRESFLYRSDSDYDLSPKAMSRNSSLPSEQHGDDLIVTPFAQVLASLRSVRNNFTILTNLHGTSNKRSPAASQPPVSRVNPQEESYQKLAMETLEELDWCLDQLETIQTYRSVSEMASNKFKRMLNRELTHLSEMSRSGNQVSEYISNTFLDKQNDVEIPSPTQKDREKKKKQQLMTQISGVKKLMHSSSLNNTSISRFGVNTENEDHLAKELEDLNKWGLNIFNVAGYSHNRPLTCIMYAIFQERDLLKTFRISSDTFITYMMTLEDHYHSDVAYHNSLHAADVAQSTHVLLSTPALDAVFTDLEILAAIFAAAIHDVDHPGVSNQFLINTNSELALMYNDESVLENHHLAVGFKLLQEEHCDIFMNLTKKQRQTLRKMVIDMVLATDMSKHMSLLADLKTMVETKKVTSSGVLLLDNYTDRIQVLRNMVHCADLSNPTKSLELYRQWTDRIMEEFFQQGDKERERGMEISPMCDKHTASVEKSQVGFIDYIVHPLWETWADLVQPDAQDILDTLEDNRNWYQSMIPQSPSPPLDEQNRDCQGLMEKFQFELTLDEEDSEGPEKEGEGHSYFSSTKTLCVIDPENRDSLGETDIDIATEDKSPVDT

OCCN1CCN(CCCN2c3ccccc3Sc3ccc(Cl)cc32)CC1
outcome [1]: inactive

CN(C)CCCN1c2ccccc2Sc2ccc(Cl)cc21
outcome [1]: inactive

N=c1c[n+](N2CCOCC2)[n-]o1
outcome [1]: inactive

CCCCOc1cc(C(=O)OCCN(CC)CC)ccc1N
outcome [1]: inactive

Cc1cc(N)c2ccccc2[n+]1CCCCCCCCCC[n+]1c(C)cc(N)c2ccccc21
outcome [1]: inactive

CCN(CC)CCNC(=O)c1cc(Cl)c(N)cc1OC
outcome [1]: inactive

Nc1ccc(S(=O)(=O)NC(=O)c2ccccc2)cc1
outcome [1]: inactive

NC1CCN(c2cccc(Cl)n2)CC1
outcome [1]: inactive

C#CCN(C)Cc1ccccc1
outcome [1]: inactive

CCCn1cnc2c1c(=O)n(CCCCC(C)=O)c(=O)n2C
outcome [1]: inactive

O=C1c2c(O)cccc2Cc2cccc(O)c21
Potency [2]: inactive | Potency [3]: inactive | outcome [4]: inactive | outcome [5]: inactive | outcome [6]: inactive | Potency [7]: inactive | outcome [8]: inactive | outcome [9]: inactive

CC(C)NC[C@H](O)c1ccc(O)c(O)c1
outcome [1]: inactive

Cc1cccc(Nc2cc(Cl)nc(SCC(=O)O)n2)c1C
outcome [1]: inactive

Cc1cc2c(cc1S(N)(=O)=O)S(=O)(=O)CCC2
outcome [1]: inactive

c1ccc(CN(CC2=NCCN2)c2ccccc2)cc1
outcome [1]: inactive

Cc1c(O)cccc1C(=O)N[C@@H](CSc1ccccc1)[C@H](O)CN1C[C@H]2CCCC[C@H]2C[C@H]1C(=O)NC(C)(C)C
Potency [2]: 63.1 µM (active) | Potency [3]: 31.6 µM (active) | outcome [4]: inactive | outcome [5]: inactive | outcome [6]: inactive | Potency [7]: 50.1 µM (active) | outcome [8]: inactive

CC(=O)c1ccc2c(c1)N(CCCN(C)C)c1ccccc1S2
outcome [1]: inactive

CC1(C)OC(=O)NC1=O
outcome [1]: inactive

CC1=C(CC(=O)O)c2cc(F)ccc2/C1=C\c1ccc(S(C)(=O)=O)cc1
outcome [1]: inactive
